# The panel holds about 83,000 compounds, 20% with a hit somewhere; the sample as a whole holds those more often.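 Method: cells in 96-well plates; compound added at one concentration; 48 h incubation; percent growth measured; values under 10 scored active.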 Unmarked numbers belong to inactive results. The source made the active and inactive calls.
# System: SNB-19 CNS
# Test: NCI-60 one-dose screen, 48 h (100 = growth as untreated, 0 = no growth, -100 = all killed)
# Conditions: 10 µM unless noted
row,SMILES,growth
1,CNc1sc(S(=O)(=O)NC)nc1S(=O)(=O)c1ccc(C)cc1,96%
2,COc1cccc(N2CCN(C3=C(Cl)C(=O)c4ncccc4C3=O)CC2)c1,90.8%
3,O=C1[C@@H]2Cc3c([nH]c4ccccc34)[C@@H](c3ccc(Cl)cc3)N2C(=O)CN1C1CCN(Cc2ccccc2)CC1,50.5%
4,CC(=O)OCCCCN1C=C/C(=C\C(=O)n2ccc3ccccc32)c2ccccc21,103%
5,CN1CCN(c2ccc(Nc3nc(NCCNS(=O)(=O)c4ccc5ccccc5c4)c4sccc4n3)cc2)CC1,90.6%
6,CC1=C(C)C(=O)C(Nc2ccc3c(c2)OCCO3)=C(Br)C1=O,98.5%
7,C=C(C)[C@@H]1CC[C@]2(C(=O)NC3CCCCC3)CC[C@]3(C)[C@H](CC[C@@H]4[C@@]5(C)CC[C@H](N)C(C)(C)[C@@H]5CC[C@]43C)[C@@H]12,103%
8,CCOC(=O)c1c(NC(=O)c2ccc(C(F)(F)F)cc2)sc2c3c(ccc12)OCN(C)C3,26.7%
9,C#CCN(C)CCCOc1ccc(NCc2ccc(/C=C/C(=O)NO)cc2)cc1Cl,8.74% (active)
10,COc1cc(/C=N\NC(=O)c2ccc3nc(-c4ccc(Br)cc4)[nH]c3c2)cc(OC)c1OC,59.3%
11,C=C1CCc2nc(SCC(=O)O)ccc2N1,92.7%
12,CN1CCC[C@]2(C)[C@H]3CC[C@@H]4[C@@H]5[C@H]6OC[C@@]5(CCC6(C)C)CC[C@@]4(C)[C@]3(C)CC[C@H]2C1(C)C,84.8%
13,C=C(C=O)[C@@H]1CC[C@]2(C(=O)O)CC[C@]3(C)C(CC[C@@H]4[C@@](C)(CCC#N)[C@H](C(=C)C=O)CC[C@]43C)[C@@H]12 (stereo not given in full),62.7%
14,NCCNC(=O)c1cccc(COc2ccccc2NC(=O)c2cc(Cl)c(Cl)[nH]2)c1,96.9%
15,COc1ccc(C2c3[nH]c4ccc(Cl)cc4c3CCN2c2oc(CO)nc2C#N)cc1 (stereo not given),51.9%
16,CN(C)c1ccc(-c2cc(-c3c[nH]c4ccccc34)nc(N)c2C#N)cc1,40.7%
17,COc1ccccc1/C=C1\Oc2ccc(O)c(O)c2C1=O,86.4%
18,CCCCCc1ccc(S(=O)(=O)Nc2cc(-c3csc(N)n3)ccc2OC)cc1,91.3%
19,O=C(O)c1ccc(-n2c(=O)n(-c3cccc(C(F)(F)F)c3)c(=O)c3cc(-c4ccc(F)cc4F)ccc32)cc1,13.4%
20,Nn1c(=O)n(-c2cccc(C(F)(F)F)c2)c(=O)c2cc(-c3ccc(F)cc3F)ccc21,9.55% (active)

row,SMILES,growth
1,CCCCN1C(=O)/C(=c2\sc3n(c2=O)C2C(NN=3)N(CC)C(=O)N2CC)c2cc(C)ccc21 (stereo not given),93.3%
2,CC(C)[C@H]1c2[nH]c3ccccc3c2C[C@H]2C(=O)N(CCCCCCC(=O)NO)CC(=O)N12,86.7%
3,O=C(N/N=C\c1ccc(F)cc1)c1ccc2nc(-c3ccc(Br)cc3)[nH]c2c1,23.2%
4,NC1[C@H]2CN(c3cnc(C(=O)Nc4cc(F)cc5cccnc45)cn3)C[C@@H]12 (stereo not given in full),75.2%
5,Cc1ccsc1[C@H]1c2[nH]c3ccccc3c2C[C@H]2C(=O)N(CCCCCCC(=O)NO)CC(=O)N12,81.1%
6,CC(=O)N(O)CCCCCNC(=O)CCC(=O)N(O)CCCCCNC(=O)CCC(=O)N(O)CCCCCN(CCCCCCCCCC[P+](c1ccccc1)(c1ccccc1)c1ccccc1)CCCCCCCCCC[P+](c1ccccc1)(c1ccccc1)c1ccccc1,17.2%
7,O=c1nc(Nc2ccc([N+](=O)[O-])cc2O)sc2ccccc12,28.7%
8,Cc1cc2nc(C(Cl)Cl)nc(-c3ccc(S(=O)(=O)N(C)C)cc3)n2n1,58.4%
9,C/C(CC1(O)C(=O)Nc2ccccc21)=N\O (stereo not given),103%
10,C[C@]12CC[C@H]3[C@@H](CC=C4C[C@@H](O)CC[C@@]43C)[C@@H]1CC[C@@H]2[C@](C)(O)CCc1cccnc1,71.4%
11,O=C(CSc1nnc(-c2cccs2)n1-c1ccccc1)Nc1ccccc1F,83.2%
12,CC(=C(c1ccc(OCCCN(C)C)cc1)c1ccc(OCCCN(C)C)cc1)c1ccc(Cl)cc1,92.9%
13,O=C(CSc1nc2ccccc2c(=O)n1-c1ccc(Cl)c(Cl)c1)Nc1ccc(S(=O)(=O)Nc2ccc(Cl)nn2)cc1,96.3%
14,COC(=O)CCSC1=C(C)C(=O)c2ccccc2C1=O,96.5%
15,CCc1cc(OC(=O)N2CCC(N3CCCCC3)CC2)ccc1Nc1cc(-c2ccc(-n3cccn3)cc2)[nH]n1,69.2%
16,O=C(Nc1cc(C(F)(F)F)cc(C(F)(F)F)c1)Nc1ccc2oc(=O)ccc2c1,13.6%
17,Cc1ccc2c(n1)C(=O)C(Cl)=C(Nc1ccc(C(=O)OC(C)(C)C)cc1)C2=O,83.8% [9.25 µM]
18,Cc1cc(=O)[nH]c(O)c1C#N,101%
19,CCN(CC)S(=O)(=O)c1ccc(-c2nc(C(Cl)Cl)nc3cc(C)nn23)cc1,46.2%
20,CNC(=O)Nc1ccc(Nc2cc(-c3ccc(-n4cccn4)cc3)[nH]n2)c(C)c1,97.6%

# From PubChem BioAssay (NCI)
